This note sets out measurements from PubChem BioAssay.

Test [1] in a line: resazurin metabolic signal in HepG2 cells – cell-based, resazurin fluorescence, 24 h, PK04 Diversity Set, profiling panel (AID 1172). Further: test concentration not given here. The conditions noted are these: HepG2 viability, higher = more signal.
Test [2] is described as follows: budding yeast growth changes without added modifier – OD600, strain BY4716, 24 h, basal condition, primary screen (AID 1173). The conditions noted are these: S. cerevisiae BY4716 growth, OD600, 24 h; higher = more signal, called active from +8 up or from −8 down.
Test [3] can be described thus: viability profiling in MM1S myeloma cells – cell-based, resazurin fluorescence, basal, 24 h, PK04 Diversity Set, profiling panel (AID 1174).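 Further: MM1S multiple myeloma cell line; test concentration not given here.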 The conditions noted are these: higher = more signal, called active from +8 up or from −8 down.
The target of test [4] is Dihydroorotate dehydrogenase (quinone), mitochondrial (Plasmodium falciparum (isolate 3D7)) (UniProt Q08210). Kind of test: inhibition of P. falciparum DHODH – biochemical, C-terminal His tag, absorbance 600 nm, primary screen (AID 1175).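 Further: recombinant parasite enzyme with a five histidine tag at its C terminus; test concentration not given here.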 The conditions noted are these: PfDHODH enzyme, DCIP absorbance 600 nm; higher = more signal, called active from +8 up or from −8 down.
Chain of Dihydroorotate dehydrogenase (quinone), mitochondrial (Plasmodium falciparum (isolate 3D7)) (Q08210 whole entry, looked up): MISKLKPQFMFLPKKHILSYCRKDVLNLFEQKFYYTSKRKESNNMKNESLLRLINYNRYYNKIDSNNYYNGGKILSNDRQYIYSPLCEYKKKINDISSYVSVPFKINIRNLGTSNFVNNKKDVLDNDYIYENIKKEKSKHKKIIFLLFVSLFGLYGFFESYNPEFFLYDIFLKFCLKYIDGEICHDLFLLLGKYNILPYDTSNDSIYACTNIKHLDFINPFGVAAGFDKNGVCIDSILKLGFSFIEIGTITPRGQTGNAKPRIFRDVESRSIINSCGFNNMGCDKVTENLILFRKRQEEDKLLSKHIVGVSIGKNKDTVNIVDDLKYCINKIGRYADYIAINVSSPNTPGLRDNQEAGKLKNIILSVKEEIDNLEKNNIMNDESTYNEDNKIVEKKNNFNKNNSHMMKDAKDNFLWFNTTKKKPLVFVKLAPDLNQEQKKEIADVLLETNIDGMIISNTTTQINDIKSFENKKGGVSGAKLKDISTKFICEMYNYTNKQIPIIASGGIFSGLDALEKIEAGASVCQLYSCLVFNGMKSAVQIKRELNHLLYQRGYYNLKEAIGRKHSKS
Test [5] is described as follows: inhibition of PAO1 biofilm formation – strain PAO1, LB-PBS medium, absorbance 600 nm, primary screen (AID 1176). Further: test concentration not given here. The conditions noted are these: P. aeruginosa PAO1 growth/biofilm, A600, 12 h; higher = more signal.
A short description of test [6]: growth modulation of vineyard yeast isolate – strain RM11-1a, OD600, basal, 24 h, primary screen (AID 1177).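 Further: cultures grown under basal conditions with no added stressor; test concentration not given here.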 The conditions noted are these: S. cerevisiae RM11-1a growth, OD600, 24 h; higher = more signal, called active from +8 up or from −8 down.
The nature of test [7]: growth of efflux-deficient E. coli DRC39 – strain DRC39, OD650, 24 h, E. coli filamentation inducers, primary screen (AID 1178).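 Further: growth measured as culture turbidity by optical density at 650 nm; test concentration not given here.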 The conditions noted are these: E. coli DRC39 acrAB, higher = more signal, called active from +8 up or from −8 down.
Test [8] can be described thus: growth of efflux-deficient E. coli DRC39 – strain DRC39, OD650, 48 h, E. coli filamentation inducers, primary screen (AID 1179).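 Further: screen aims at cell division blockers that make cells filament.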 The conditions noted are these: E. coli DRC39 delta-acrAB growth, higher = more signal, called active from +8 up or from −8 down.
Test [9] can be described thus: viability profiling in RPMI8226 myeloma cells – cell-based, resazurin fluorescence, basal, 24 h, PK04 Diversity Set, profiling panel (AID 1180).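 Further: RPMI8826 multiple myeloma cell line at 5000 cells per well; test concentration not given here.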 The conditions noted are these: higher = more signal.
For test [10], the target named is E3 ubiquitin-protein ligase XIAP (Homo sapiens) (UniProt P98170). The experiment in a line: small molecules binding XIAP protein – biophysical, small-molecule microarray, fluorescence 635 nm, primary screen (AID 1181).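 Further: score merges 667 nm emission and signal to noise over triplicate slides.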 The conditions noted are these: higher = more signal.
Chain of E3 ubiquitin-protein ligase XIAP (Homo sapiens) (P98170 whole entry, looked up): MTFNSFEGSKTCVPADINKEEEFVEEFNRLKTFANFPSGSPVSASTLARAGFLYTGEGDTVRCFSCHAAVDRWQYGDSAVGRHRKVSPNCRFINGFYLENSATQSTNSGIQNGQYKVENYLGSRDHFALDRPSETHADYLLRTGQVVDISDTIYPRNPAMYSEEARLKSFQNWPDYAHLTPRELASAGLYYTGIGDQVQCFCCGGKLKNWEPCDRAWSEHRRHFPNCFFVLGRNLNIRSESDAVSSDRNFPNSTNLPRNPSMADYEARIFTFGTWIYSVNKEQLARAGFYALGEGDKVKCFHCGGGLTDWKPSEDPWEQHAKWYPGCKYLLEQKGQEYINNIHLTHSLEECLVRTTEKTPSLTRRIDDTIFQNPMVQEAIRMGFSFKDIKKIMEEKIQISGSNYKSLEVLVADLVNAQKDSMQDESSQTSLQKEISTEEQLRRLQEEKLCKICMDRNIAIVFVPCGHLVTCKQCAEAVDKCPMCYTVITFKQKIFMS

Structures are written as SMILES. Calls of active or inactive are those of the source. Unless noted, how the calls were made is not given here.

`COc1ccc(C(=O)Nc2ccc(CN3C(=O)[C@@]4(O[C@@H](CC(=O)N5CCC[C@H]5CO)[C@H]([Si](C)(C)c5ccc(OC)cc5)[C@H]4C)c4ccccc43)cc2)cc1`: the z-score was 0.294 in test [1]; -0.871 (inactive) in [2]; -0.675 (inactive) in [3]; 1.58 (inactive) in [5]; 0.515 (inactive) in test [6]; 1.28 (inactive) in test [7]. Moreover, the z-score in test [8] was 1.26 (inactive); in [9], -0.677. In addition, the composite z-score is -6.57 (inactive) in test [4] and 0.0774 in test [10].

Take `COc1ccc(C(=O)Nc2cccc(CN3C(=O)[C@]4(O[C@H](CCO)[C@@H]([Si](C)(C)c5ccc(OC)cc5)[C@@H]4C)c4ccccc43)c2)cc1`: the z-score was -6.28 in test [1]; -3.7 (inactive) in test [2]; -9.11 (active) in test [3]; 1.01 (inactive) in test [5]; 4.05 (inactive) in test [6]; 0.127 (inactive) in test [7]. The z-score in test [8] is -0.903 (inactive); in [9] it was -6.27. In addition, the composite z-score in test [4] was 0.255 (inactive); in test [10] it was 0.0847.

For the molecule `C=CCOC(=O)[C@H]1[C@@H]2C(=O)O[C@@H](c3ccccc3)[C@@H](c3ccccc3)N2[C@@H](c2ccc(OCCOC(=O)[C@@H]3C[C@@H]4C(=O)N[C@@H](CCCC[N+](C)(C)C)C(=O)N4[C@@H]3c3ccc(O)cc3)cc2)[C@]12C(=O)Nc1ccccc12`, the z-score in test [1] is 0.863; in test [2], -3.17 (inactive); in test [3] it was 0.844 (inactive); in test [5] it was 0.988 (inactive); in [6] it was 0.545 (inactive); in [7], 0.0865 (inactive). In addition, the z-score in test [8] was -0.661 (inactive); in test [9] it was 1.16. For the same molecule, the figures for the composite z-score in test [4] and in test [10] were -2.77 (inactive) and 0.0055, respectively.

Consider `O=C1O[C@H](c2ccccc2)[C@H](c2ccccc2)N2[C@H]1[C@@H](C(=O)NC[C@H](O)c1ccccc1)[C@]1(C(=O)Nc3ccccc31)[C@H]2c1ccc(OCCO)cc1`, for which the z-score in test [1] is 0.293; in test [2] it was 1.3 (inactive); in test [3] it was -2.05 (inactive); in test [5], 4.04 (inactive); in [6] it was 3.05 (inactive); in test [7], 0.0797 (inactive). For the same molecule, the z-score is 0.0403 (inactive) in test [8] and -3.16 in test [9]. The figures for the composite z-score in [4] and in [10] were 0.0379 (inactive) and -0.0272, respectively.

For the molecule `O=C1NC(=O)C2C1C=CC(C(O)c1cccc3ccccc13)N2Nc1ccccn1` (stereo not given), the z-score in test [1] is -0.692; in [2] it was 0.268 (inactive); in test [3] it was -1.74 (inactive); in test [5], 0.226 (inactive); in test [6], 0.798 (inactive); in [7] it was -0.334 (inactive). Besides, the z-score is 0.638 (inactive) in [8] and -0.94 in test [9]. The composite z-score in test [4] was 0.305 (inactive); in [10], 0.276.

Regarding `COc1ccc(C#Cc2ccc3c(c2)[C@]2(C(=O)N3)[C@H](c3ccccc3OCCO)N3[C@H](c4ccccc4)[C@H](c4ccccc4)OC(=O)[C@H]3[C@@H]2C(=O)O)cc1`, the z-score is 1.86 in [1]; 1.75 (inactive) in test [2]; -3.05 (inactive) in test [3]; 2.76 (inactive) in test [5]; 3.13 (inactive) in [6]; 1.06 (inactive) in [7]. The values for the z-score in test [8] and in [9] were 0.047 (inactive) and -6.75, respectively. Also, the composite z-score in test [4] was -24.8 (active); in test [10], 0.284.

`COCC(=C=CC[C@H](O)c1ccccc1OCCO)C[C@H](O)c1cc(Cl)cc(Cl)c1O`: the z-score was -1.18 in test [1]; -19 (active) in [2]; -0.627 (inactive) in test [3]; -0.0828 (inactive) in test [5]; -22.2 (active) in [6]; 0.275 (inactive) in test [7]. Also, the z-score in test [8] was 0.0273 (inactive); in [9], -0.207. Further, the composite z-score in test [4] was -9.33 (active); in test [10], -0.0559.

Take `CC1CC/C=C\[C@H]2OC34C=CCN(Cn5nnc6ccccc65)C(=O)[C@H]3N(C(CO)C(C)C)C(=O)[C@@H]4C2C(=O)O1` (stereo not given in full): the z-score in test [1] was 0.913; in test [2], 0.673 (inactive); in test [3] it was -1.29 (inactive); in test [5] it was 0.357 (inactive); in [6], -0.271 (inactive); in [7], 0.465 (inactive). Also, the z-score is 0.275 (inactive) in [8] and 0.0555 in test [9]. In addition, the values for the composite z-score in test [4] and in test [10] were -0.64 (inactive) and 0.646, respectively.

As for `CN1C(=O)C2C=CC(C(O)c3ccc(I)cc3)N(N3CCCCC3)C2C1=O` (stereo not given), the z-score in test [1] is -1.17; in test [2], -3.86 (inactive); in test [3], -2.13 (inactive); in test [5], 0.338 (inactive); in test [6], -0.0818 (inactive); in test [7], -0.709 (inactive). For the same molecule, the z-score was -1.11 (inactive) in test [8] and -1.26 in test [9]. Moreover, the composite z-score in [4] is 0.0552 (inactive); in [10] it was 0.33.

With `C=CC[C@]12N=C(c3ccc(OCCCO)cc3)O[C@H]1c1ccccc1N(Cc1ccccc1)C2=O`, the z-score in test [1] was -0.882; in test [2], 0.143 (inactive); in test [3], -3.28 (inactive); in test [5], 0.603 (inactive); in test [6], 0.492 (inactive); in test [7] it was -0.0819 (inactive). In addition, the z-score in test [8] is 0.328 (inactive); in test [9] it was -2.3. Further, the figures for the composite z-score in test [4] and in [10] were 0.648 (inactive) and -0.122, respectively.

On to `CN1C(=O)C2C=CC(C(O)C3=C[C@H]4C[C@@H](C3)C4(C)C)N(Nc3ccccc3)C2C1=O` (stereo not given in full), for which the z-score in [1] is -0.3; in test [2] it was 0.0844 (inactive); in test [3], -0.419 (inactive); in [5] it was 2.14 (inactive); in test [6], 0.602 (inactive); in test [7], -0.328 (inactive). In addition, the z-score was -0.369 (inactive) in [8] and -0.52 in [9]. For the same molecule, the composite z-score was -0.0435 (inactive) in test [4] and -0.174 in test [10].

As to `CN(C)CCCNC(=O)[C@@]1(c2ccc([N+](=O)[O-])cc2)CC(=O)N(C2CCCCC2)[C@@H]1c1ccc(CO)cc1`, the z-score in test [1] was -0.252; in test [2] it was -1.59 (inactive); in test [3], -0.0665 (inactive); in [5], -0.177 (inactive); in [6] it was -0.0078 (inactive); in [7] it was 0.328 (inactive). The z-score in test [8] is -0.16 (inactive); in test [9] it was -0.155. Besides, the composite z-score in test [4] was 0.456 (inactive); in test [10] it was -0.0073.
